# An excerpt weighted towards active compounds, which were near 0.51% of everything screened.
# AddAB inh: less growth of phage-infected E. coli with AddAB; 330,000 tested, 0.29% active; E. coli expressing H. pylori AddAB, absorbance growth; inhibition, % at 11.9 µM; AID 435030; in the data active means inhibition above about 12%;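 further: 0% = vehicle wells of infected cells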
# E coli growth-1: blocks Escherichia coli growth; OD600, 23 h; active compounds read low; 330,000 tested, 0.21% active; AID 1053175; OD600 absorbance (no concentration beside the values);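 active means OD600 absorbance below the run mean of sample wells minus 3.6 SD, in any replicate, cut at about 0.56 in these data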
# E coli growth-2: counter-screen for AddAB inhibitors: E. coli growth inhibition | E. coli V3065 growth, OD600 absorbance, 18 h | inhibition, % at 11.9 µM | 330,000 tested, 0.27% active;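 active means inhibition above the campaign's mean inhibition across all tested compounds plus 3 SD, cut at about 9.9% in these data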;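 further: uninfected addAB+ strain grown without phage in ampicillin broth; 0% = DMSO wells and 100% = ciprofloxacin 0.95 µg/ml wells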
# phage Ecoli inh: E. coli growth loss with phage present; 360,000 tested, 0.26% active; growth absorbance; inhibition, % at 11.9 µM; in the data active means inhibition above about 11%
# Tat export inh: inhibitors of E. coli Tat protein transport; inhibition, % at 10 µM; AID 488895; 340,000 tested, 0.036% active; E. coli MC4100 TorA-mCherry Tat export, fluorescence;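 active means mean replicate inhibition at least 50% and at least half of replicates individually reaching 50%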;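 further: exported cargo escapes ClpAP degradation while cytoplasmic cargo is degraded and loses fluorescence; 0% = median of neutral control wells and 100% = median of NaSCN control wells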
# AddAB conf: confirmation screen: growth loss of phage-infected E. coli expressing H. pylori AddAB; inhibition, % at 11.9 µM; shares compounds with AddAB inh; 880 tested, 64% active; E. coli V3065 expressing H. pylori AddAB, T4 phage, OD; T4 phage with gene 2 nonsense mutations;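 active means mean inhibition above a set limit taken from the earlier primary screen, cut at about 13% in these data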;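 further: higher means less bacterial growth since AddAB block lets phage replicate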
# RecBCD counter: counter-screen: growth loss of RecBCD+ E. coli with mutant T4 phage. inhibition, % at 11.9 µM. shares compounds with AddAB inh. E. coli V66 + mutant T4 phage, OD growth. 880 tested, 73% active;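 active means mean inhibition above the mean of solvent-only control wells plus 3 SD, cut at about 4% in these data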;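 further: optical density read after an 18 h incubation at 37 °C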
# Bact viability: counter-screen: bacterial growth inhibition; shares compounds with AddAB inh; bacterial viability, absorbance (AddAB counterscreen); inhibition, % at 11.9 µM; 880 tested, 35% active; in the data active means inhibition above about 25%
# RecBCD conf: confirmation: growth loss of phage-infected RecBCD+ E. coli (RecBCD inhibitor screen). shares compounds with phage Ecoli inh. 890 tested, 45% active. inhibition, % at 11.9 µM. E. coli V66 + T4 2- phage, growth OD;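 active means mean inhibition over triplicates exceeding the hit threshold derived in the original primary screen, cut at about 11% in these data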
# Ecoli viability: counter-screen for RecBCD inhibitors: inhibitors of bacterial viability; shares compounds with phage Ecoli inh; E. coli viability, absorbance (OD) growth; inhibition, % at 11.9 µM; 890 tested, 29% active; in the data active means inhibition above about 20%;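 further: E. coli strain V66 grown with compound alone and no phage infection; 0% = bacteria with DMSO vehicle only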
# AddAB phage OD: growth loss of phage-infected AddAB E. coli, RecBCD counter-screen | shares compounds with phage Ecoli inh | E. coli expressing H. pylori AddAB + T4 phage, OD growth; gene 2 mutant T4, recBCD-deleted host | inhibition, % at 11.9 µM | 890 tested, 45% active;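 active means mean inhibition above the solvent-only control wells' mean plus 3 SD, cut at about 22% in these data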;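 further: higher means less bacterial growth from phage killing when AddAB is blocked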
# * = called active by the depositor; nt = no result shown; ! = not confirmed by another sample.
SMILES,AddAB inh,E coli growth-1,E coli growth-2,phage Ecoli inh,Tat export inh,RecBCD conf,Ecoli viability,AddAB phage OD,others
CCC(C)C(NC(=O)CCCNC(=O)CCC(=O)OC1O[C@H]2OC3(C)CC[C@H]4[C@H](C)CCC(C1C)C24OO3)C(=O)O (stereo partly specified),3,nt,4,5,5,nt,nt,nt,
CN(C)[C@@H]1C(=O)C(C(N)=O)=C(O)[C@@]2(O)C(=O)C3=C(O)c4c(O)ccc(Cl)c4[C@@](C)(O)[C@H]3C[C@@H]12,79*,nt,81*,91*,163*,97*,102*,100*,AddAB conf=99*;RecBCD counter=95*;Bact viability=99*
COC(=O)C1=C(c2ccc(C(C)=O)cc2)CC2CCC1N2C(=O)N1CCC(C)CC1 (stereo unspecified),nt,0.65,nt,nt,nt,nt,nt,nt,
CC1CCC2C(C)C(=O)OC3OC4(C)CCC1C32OO4 (stereo unspecified),1,0.43*,1,3,-2,nt,nt,nt,
COC(=O)C1=C(c2ccc(F)cc2OCc2ccccc2)CC2CCC1N2C(=O)NCc1cccc(OC)c1 (stereo unspecified),nt,0.67,nt,nt,nt,nt,nt,nt,
COC(=O)C1=C(c2ccc(S(C)(=O)=O)cc2)CC2CCC1N2C(=O)N1CCC(C)CC1 (stereo unspecified),nt,0.63,nt,nt,nt,nt,nt,nt,
Fc1ccc(CNCCc2ccccc2)cc1,2,0.68,1,5,-2,nt,nt,nt,
CC(=NN1CCCCCC1)c1c(O)n(-c2ccc(C)cc2)c(=O)[nH]c1=O,nt,0.72,nt,nt,nt,nt,nt,nt,
COc1ccc(CNC(=O)C=Cc2ccc3[nH]cc(CCN(C)C)c3c2)cc1,nt,0.66,nt,nt,nt,nt,nt,nt,
CC(N)C(=O)NC1C2C(=C(O)CC(O)C2O)C(=O)OC1(C)C(Cl)Cl (stereo unspecified),nt,nt,nt,99*,82*,104*,106*,97*,
CC1CCCN(c2ccc(C(=O)N3CCC4(CC3)OCCO4)cc2[N+](=O)[O-])C1 (stereo unspecified),1,nt,-2,-1,12,nt,nt,nt,
CCc1nnc(NS(=O)(=O)c2ccc(N=Cc3c(O)n(-c4ccc(Cl)cc4)c(=O)[nH]c3=O)cc2)s1,9,0.61,8,12*,-8,4,2,20,
COC(=O)C1=C(c2ccccc2OCc2ccccc2)CC2CCC1N2C(=O)NCc1ccc(C(C)(C)C)cc1 (stereo unspecified),nt,0.72,nt,nt,nt,nt,nt,nt,
Nc1cc(Cl)c2nonc2c1[N+](=O)[O-],6,0.44*,7,7,-21,nt,nt,nt,
C[n+]1ccc(-c2cc[n+](C)cc2)cc1,12,0.66,10*,22*,-5,13*!,13,21*,
COC(=O)C1=C(c2c(C)noc2C)CC2CCC1N2C(=O)N1CCC(C)CC1 (stereo unspecified),nt,0.68,nt,nt,nt,nt,nt,nt,
O=C(Cn1cc(C(=O)c2ccccc2F)c2ccccc21)NCc1ccco1,2,0.66,3,0,-4,nt,nt,nt,
Cc1cc2c(C(C)C)c(O)c(O)c(C=O)c2c(O)c1-c1c(C)cc2c(C(C)C)c(O)c(O)c(C=O)c2c1O,nt,nt,nt,15*,nt,5,5,7,
CCC(C)NC(=O)CCC(=O)OC1O[C@H]2OC3(C)CC[C@H]4[C@H](C)CCC(C1C)C24OO3 (stereo partly specified),nt,0.5*,nt,9,6,nt,nt,nt,
Cc1ccc(-n2c(O)c(C=NN3CCCCC3c3cccnc3)c(=O)[nH]c2=S)cc1 (stereo unspecified),nt,0.71,nt,nt,nt,nt,nt,nt,
COC12C(COC(N)=O)C3=C(C(=O)C(C)=C(N)C3=O)N1CC1C2N1C (stereo unspecified),94*,0.053*,99*,82*,80*,94*,94*,96*,AddAB conf=98*;RecBCD counter=89*;Bact viability=99*
CN(C)C1C(=O)C(C(N)=O)=C(O)[C@@]2(O)C(=O)C3=C(O)c4c(O)cccc4[C@@](C)(O)C3C(O)C12 (stereo partly specified),nt,0.07*,nt,nt,nt,nt,nt,nt,
CCN1/C(=C/C=C/C2=[N+](CC)c3ccccc3C2(C)C)C(C)(C)c2ccccc21,nt,nt,nt,25*,nt,18*,21*,43*,
CN1CCN(c2ccc([N+](=O)[O-])c3no[n+]([O-])c23)CC1,102*,0.057*,103*,30*,51*,14*,17,101*,AddAB conf=101*;RecBCD counter=19*;Bact viability=89*
CCOC(=O)[C@]12Cc3cc(Cl)ccc3[C@H]1N(C1CCCCC1)C(=O)c1cc(OC)ccc12,nt,nt,nt,11*,nt,5,4,-4,
COc1ccc(N2C(=O)NC(=O)/C(=C\c3ccc([N+](=O)[O-])s3)C2=O)cc1,2,0.47*,2,3,-7,nt,nt,nt,
